Targets with a hit are over-represented here; the source holds about 8,800 in all. About 0.5% of all pairs of compound and target were hits.

UniProt Q9P0P0, sequence (Q9P0P0 whole entry, looked up): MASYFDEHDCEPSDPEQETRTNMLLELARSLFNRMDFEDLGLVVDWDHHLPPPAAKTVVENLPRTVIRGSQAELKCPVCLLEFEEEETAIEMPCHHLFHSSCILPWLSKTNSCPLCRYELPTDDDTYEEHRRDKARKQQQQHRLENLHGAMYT
UniProt O14730, sequence (O14730 whole entry, looked up): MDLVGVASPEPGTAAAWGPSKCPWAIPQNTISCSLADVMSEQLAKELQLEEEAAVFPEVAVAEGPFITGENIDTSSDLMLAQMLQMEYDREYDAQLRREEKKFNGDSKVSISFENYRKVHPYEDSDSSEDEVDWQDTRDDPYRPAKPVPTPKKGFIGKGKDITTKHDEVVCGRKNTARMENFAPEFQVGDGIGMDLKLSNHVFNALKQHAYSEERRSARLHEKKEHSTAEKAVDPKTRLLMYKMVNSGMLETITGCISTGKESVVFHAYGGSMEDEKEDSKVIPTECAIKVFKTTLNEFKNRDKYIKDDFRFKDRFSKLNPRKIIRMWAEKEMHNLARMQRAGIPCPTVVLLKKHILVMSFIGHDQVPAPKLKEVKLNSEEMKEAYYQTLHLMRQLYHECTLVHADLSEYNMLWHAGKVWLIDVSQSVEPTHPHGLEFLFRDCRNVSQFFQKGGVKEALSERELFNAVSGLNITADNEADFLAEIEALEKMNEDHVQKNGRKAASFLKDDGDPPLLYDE
UniProt Q9GZR2, sequence (Q9GZR2 whole entry, looked up): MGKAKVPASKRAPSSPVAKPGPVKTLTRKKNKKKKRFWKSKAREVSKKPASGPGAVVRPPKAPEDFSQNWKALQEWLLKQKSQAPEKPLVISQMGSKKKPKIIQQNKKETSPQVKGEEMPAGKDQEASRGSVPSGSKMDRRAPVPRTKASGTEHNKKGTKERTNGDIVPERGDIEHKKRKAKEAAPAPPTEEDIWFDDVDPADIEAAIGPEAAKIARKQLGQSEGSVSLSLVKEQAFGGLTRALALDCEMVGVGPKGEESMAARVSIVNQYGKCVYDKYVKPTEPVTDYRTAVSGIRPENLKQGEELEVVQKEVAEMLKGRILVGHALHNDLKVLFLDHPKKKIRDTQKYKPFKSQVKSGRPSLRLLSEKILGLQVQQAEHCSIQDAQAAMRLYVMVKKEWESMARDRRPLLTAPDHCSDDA
UniProt Q9BWH6, sequence (Q9BWH6 whole entry, looked up): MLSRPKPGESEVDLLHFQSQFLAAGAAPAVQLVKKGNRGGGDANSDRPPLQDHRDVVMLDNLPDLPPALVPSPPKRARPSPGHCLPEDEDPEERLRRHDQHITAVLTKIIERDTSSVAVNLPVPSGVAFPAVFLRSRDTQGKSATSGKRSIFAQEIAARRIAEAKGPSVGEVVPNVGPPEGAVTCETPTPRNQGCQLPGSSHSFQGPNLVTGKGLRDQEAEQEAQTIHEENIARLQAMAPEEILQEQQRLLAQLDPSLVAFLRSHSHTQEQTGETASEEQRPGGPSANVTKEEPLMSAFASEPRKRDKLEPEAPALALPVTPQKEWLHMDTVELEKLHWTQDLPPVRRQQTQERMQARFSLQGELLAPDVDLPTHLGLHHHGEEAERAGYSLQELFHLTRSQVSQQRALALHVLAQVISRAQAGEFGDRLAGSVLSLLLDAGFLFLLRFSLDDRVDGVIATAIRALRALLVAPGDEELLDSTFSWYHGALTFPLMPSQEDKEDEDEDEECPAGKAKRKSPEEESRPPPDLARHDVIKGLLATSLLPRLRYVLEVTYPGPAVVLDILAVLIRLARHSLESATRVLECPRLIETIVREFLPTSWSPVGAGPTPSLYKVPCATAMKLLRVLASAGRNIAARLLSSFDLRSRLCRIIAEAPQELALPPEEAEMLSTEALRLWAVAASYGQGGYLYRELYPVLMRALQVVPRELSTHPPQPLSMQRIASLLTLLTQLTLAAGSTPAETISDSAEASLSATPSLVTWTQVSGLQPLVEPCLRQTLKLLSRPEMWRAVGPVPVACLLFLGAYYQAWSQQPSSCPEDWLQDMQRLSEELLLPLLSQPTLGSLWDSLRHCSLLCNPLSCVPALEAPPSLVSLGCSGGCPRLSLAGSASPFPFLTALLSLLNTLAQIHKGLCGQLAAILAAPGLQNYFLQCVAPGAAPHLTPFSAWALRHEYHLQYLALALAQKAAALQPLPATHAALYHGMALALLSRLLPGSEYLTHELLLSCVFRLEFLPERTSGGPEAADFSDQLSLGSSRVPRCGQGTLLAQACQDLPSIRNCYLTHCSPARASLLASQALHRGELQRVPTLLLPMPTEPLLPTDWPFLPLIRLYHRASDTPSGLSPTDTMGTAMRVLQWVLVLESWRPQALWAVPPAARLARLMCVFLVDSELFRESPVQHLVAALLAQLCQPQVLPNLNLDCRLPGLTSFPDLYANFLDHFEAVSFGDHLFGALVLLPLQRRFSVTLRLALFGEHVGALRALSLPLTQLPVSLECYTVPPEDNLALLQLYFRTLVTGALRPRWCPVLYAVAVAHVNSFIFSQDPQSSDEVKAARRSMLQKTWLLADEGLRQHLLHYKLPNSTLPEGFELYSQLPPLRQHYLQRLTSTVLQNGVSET
UniProt P04049, sequence (P04049 whole entry, looked up): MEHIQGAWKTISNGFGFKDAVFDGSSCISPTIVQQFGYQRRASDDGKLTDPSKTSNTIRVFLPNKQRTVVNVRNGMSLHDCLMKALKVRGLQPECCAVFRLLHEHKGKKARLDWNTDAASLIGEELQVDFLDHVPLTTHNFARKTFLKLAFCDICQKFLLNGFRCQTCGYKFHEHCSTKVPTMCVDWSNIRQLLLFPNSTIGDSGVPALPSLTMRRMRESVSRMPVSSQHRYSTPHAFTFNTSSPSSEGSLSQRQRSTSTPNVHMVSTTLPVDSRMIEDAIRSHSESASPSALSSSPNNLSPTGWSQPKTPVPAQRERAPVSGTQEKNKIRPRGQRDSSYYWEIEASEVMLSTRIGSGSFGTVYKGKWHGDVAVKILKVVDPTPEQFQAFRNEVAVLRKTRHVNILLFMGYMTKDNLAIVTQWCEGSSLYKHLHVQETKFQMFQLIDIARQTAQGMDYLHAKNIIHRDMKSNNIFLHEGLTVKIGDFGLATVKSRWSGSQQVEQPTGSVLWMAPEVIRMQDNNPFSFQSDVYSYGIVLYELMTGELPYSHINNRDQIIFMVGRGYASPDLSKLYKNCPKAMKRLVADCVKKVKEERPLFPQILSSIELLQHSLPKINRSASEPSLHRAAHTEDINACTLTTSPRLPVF
UniProt Q8WWV3, sequence (Q8WWV3 whole entry, looked up): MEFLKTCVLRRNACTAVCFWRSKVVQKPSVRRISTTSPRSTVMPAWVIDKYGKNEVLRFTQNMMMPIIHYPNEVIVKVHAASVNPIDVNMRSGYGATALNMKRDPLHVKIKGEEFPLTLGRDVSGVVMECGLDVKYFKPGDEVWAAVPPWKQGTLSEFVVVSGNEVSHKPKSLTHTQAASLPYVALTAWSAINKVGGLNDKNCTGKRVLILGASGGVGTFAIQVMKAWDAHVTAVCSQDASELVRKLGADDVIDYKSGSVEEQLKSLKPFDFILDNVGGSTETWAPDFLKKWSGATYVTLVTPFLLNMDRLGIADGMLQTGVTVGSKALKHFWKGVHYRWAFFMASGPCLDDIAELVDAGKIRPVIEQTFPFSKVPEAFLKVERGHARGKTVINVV
UniProt P61224, sequence (P61224 whole entry, looked up): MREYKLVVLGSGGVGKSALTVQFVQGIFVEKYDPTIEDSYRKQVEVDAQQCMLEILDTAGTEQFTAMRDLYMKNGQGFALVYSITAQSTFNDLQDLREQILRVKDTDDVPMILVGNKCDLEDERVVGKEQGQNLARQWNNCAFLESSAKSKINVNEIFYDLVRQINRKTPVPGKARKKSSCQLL
UniProt Q05823, sequence (Q05823 whole entry, looked up): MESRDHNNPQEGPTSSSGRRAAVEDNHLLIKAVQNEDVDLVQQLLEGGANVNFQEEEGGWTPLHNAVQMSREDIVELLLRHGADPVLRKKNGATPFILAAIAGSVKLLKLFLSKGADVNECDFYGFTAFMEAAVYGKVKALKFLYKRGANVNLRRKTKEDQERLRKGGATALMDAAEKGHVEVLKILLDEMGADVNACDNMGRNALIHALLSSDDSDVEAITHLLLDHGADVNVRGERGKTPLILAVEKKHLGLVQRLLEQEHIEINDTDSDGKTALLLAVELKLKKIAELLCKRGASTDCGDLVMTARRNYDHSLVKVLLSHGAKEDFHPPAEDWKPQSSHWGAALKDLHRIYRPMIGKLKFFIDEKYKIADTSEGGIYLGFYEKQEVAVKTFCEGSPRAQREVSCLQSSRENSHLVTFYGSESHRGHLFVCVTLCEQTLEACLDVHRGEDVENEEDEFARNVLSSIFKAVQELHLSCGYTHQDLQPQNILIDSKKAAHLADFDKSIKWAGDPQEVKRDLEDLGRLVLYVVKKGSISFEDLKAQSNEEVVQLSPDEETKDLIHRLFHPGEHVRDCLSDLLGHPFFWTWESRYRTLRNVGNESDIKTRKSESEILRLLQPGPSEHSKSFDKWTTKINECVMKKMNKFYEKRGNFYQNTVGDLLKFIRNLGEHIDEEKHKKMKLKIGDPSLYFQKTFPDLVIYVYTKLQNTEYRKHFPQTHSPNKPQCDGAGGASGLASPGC
UniProt Q5TBB1, sequence (Q5TBB1 whole entry, looked up): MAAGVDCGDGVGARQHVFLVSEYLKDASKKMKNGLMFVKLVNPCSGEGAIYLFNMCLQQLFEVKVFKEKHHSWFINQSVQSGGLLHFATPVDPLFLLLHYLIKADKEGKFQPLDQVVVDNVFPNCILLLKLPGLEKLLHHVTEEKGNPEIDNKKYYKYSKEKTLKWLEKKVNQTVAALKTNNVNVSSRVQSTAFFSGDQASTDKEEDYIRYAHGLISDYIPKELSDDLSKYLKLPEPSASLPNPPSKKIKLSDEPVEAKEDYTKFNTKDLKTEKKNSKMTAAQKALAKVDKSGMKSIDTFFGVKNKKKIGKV
UniProt Q9UL25, sequence (Q9UL25 whole entry, looked up): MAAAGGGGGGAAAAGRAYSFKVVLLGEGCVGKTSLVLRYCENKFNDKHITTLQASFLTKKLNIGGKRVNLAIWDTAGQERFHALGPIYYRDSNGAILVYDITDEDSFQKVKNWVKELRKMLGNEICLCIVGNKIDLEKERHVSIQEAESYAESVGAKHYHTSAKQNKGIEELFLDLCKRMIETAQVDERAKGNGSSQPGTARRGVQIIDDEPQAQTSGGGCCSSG

Compound in the first assay: C1CCN(C1)C(=O)NC2=CC=CC(=C2)NC3=NC=C(C(=N3)NCCC4=CN=CN4)Br
The experiment in a line: log2 fold change, soluble protein after heating vs DMSO (PISA); higher = thermal stabilisation; K562 lysate, 10 uM; active = over 0.2 and 3.5 SD of the protein, either way, in both replicates (recomputed). In short, it runs like this: (§1)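 Following dounce homogenisation of K562 pellets in PBS pH 7.4 with 1 mM MgCl2, crude extract at 1 mg/mL protein was incubated for 30 min with 10 μM compound. Aliquots were then heated for 3 min over 48°C-58°C and pooled, NP-40 was added to 0.5% at 4°C, and soluble protein was recovered as the supernatant at 21,000xg for 90 min. Channel-sum-equalised TMTpro 16plex LC-MS/MS quantified this protein. Each value, from duplicates, is a log-two fold change in thermal stability relative to solvent controls.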
In the case of SCML2 (UniProt Q9UQR0), the log2 fold change is -0.003 (inactive).

In the case of SESN2 (UniProt P58004), the log2 fold change is 0.051 (inactive).

With RAF1 isoform 2 (UniProt P04049), the log2 fold change is 0.036 (inactive).

As for RFC3 (UniProt P40938), the log2 fold change is -0.002 (inactive).

Regarding RPS4X (UniProt P62701), the log2 fold change was 0.017 (inactive).

With SEC24D isoform 2 (UniProt O94855), the log2 fold change is -0.013 (inactive).

With SCCPDH (UniProt Q8NBX0), the log2 fold change was -0.03 (inactive).

With SEH1L isoform 1 (UniProt Q96EE3), the log2 fold change was -0.025 (inactive).

On to RTN4IP1 (UniProt Q8WWV3), for which the log2 fold change was 0.033 (inactive).

As to RPAP1 (UniProt Q9BWH6), the log2 fold change is -0.001 (inactive).

Turning to RIOK1 (UniProt Q9BRS2), the log2 fold change is -0.024 (inactive).

In the case of REXO4 (UniProt Q9GZR2), the log2 fold change is -0.022 (inactive).

On to RNF181 (UniProt Q9P0P0), for which the log2 fold change was 0.03 (inactive).

Take RBMX (UniProt P38159): the log2 fold change was 0.06 (inactive).

For RIOK3 (UniProt O14730), the log2 fold change was 0.016 (inactive).

Take RNASEH2B (UniProt Q5TBB1): the log2 fold change was -0.01 (inactive).

SCD (UniProt O00767): the log2 fold change is -0.24 (inactive).

Turning to RBM42 (UniProt Q9BTD8), the log2 fold change is -0.017 (inactive).

In the case of RPL37A (UniProt P61513), the log2 fold change was 0.039 (inactive).

RPN2 (UniProt P04844): the log2 fold change is -0.007 (inactive).

For RRAGA (UniProt Q7L523), the log2 fold change was -0.062 (inactive).

For RIC1 (UniProt Q4ADV7), the log2 fold change was 0.038 (inactive).

Consider RNASEL (UniProt Q05823), for which the log2 fold change was -0.031 (inactive).

RECQL5 (UniProt O94762): the log2 fold change was -0.062 (inactive).

For the target QRSL1 (UniProt Q9H0R6), the log2 fold change is -0.017 (inactive).

As to SBF1 isoform 4 (UniProt O95248), the log2 fold change is 0.028 (inactive).

With RAP1B (UniProt P61224), the log2 fold change was -0.033 (inactive).

As to RPS26P11 (UniProt Q5JNZ5), the log2 fold change was -0.045 (inactive).

Take RPL8 (UniProt P62917): the log2 fold change is 0.019 (inactive).

With RIPK1 (UniProt Q13546), the log2 fold change was 0.031 (inactive).

As for RDX (UniProt P35241), the log2 fold change is 0.012 (inactive).

Turning to RAB21 (UniProt Q9UL25), the log2 fold change is 0.026 (inactive).

In the case of RBBP7 isoform 2 (UniProt Q16576), the log2 fold change is 0.041 (inactive).

Compound in a further assay: C1CN(CCC1(CC2=CC=C(C=C2)Cl)N)C3=NC=NC4=C3C=CN4
Described as above. Summed up:
as §1
As to SCML2 (UniProt Q9UQR0), the log2 fold change is 0.043 (inactive).

SESN2 (UniProt P58004): the log2 fold change is -0.014 (inactive).

As to RAF1 isoform 2 (UniProt P04049), the log2 fold change was -0.044 (inactive).

With RFC3 (UniProt P40938), the log2 fold change was 0.049 (inactive).

For RPS4X (UniProt P62701), the log2 fold change is 0.004 (inactive).

SEC24D isoform 2 (UniProt O94855): the log2 fold change is 0.004 (inactive).

Take SCCPDH (UniProt Q8NBX0): the log2 fold change was 0.026 (inactive).

In the case of SEH1L isoform 1 (UniProt Q96EE3), the log2 fold change was 0.026 (inactive).

On to RTN4IP1 (UniProt Q8WWV3), for which the log2 fold change is -0.016 (inactive).

In the case of RPAP1 (UniProt Q9BWH6), the log2 fold change is 0.02 (inactive).

As for RIOK1 (UniProt Q9BRS2), the log2 fold change is 0.028 (inactive).

As for REXO4 (UniProt Q9GZR2), the log2 fold change was 0.003 (inactive).

As to RNF181 (UniProt Q9P0P0), the log2 fold change is 0.099 (inactive).

Regarding RBMX (UniProt P38159), the log2 fold change was 0.029 (inactive).

With RIOK3 (UniProt O14730), the log2 fold change was -0.006 (inactive).

As for RNASEH2B (UniProt Q5TBB1), the log2 fold change is -0.041 (inactive).

Take SCD (UniProt O00767): the log2 fold change was -0.021 (inactive).

In the case of RBM42 (UniProt Q9BTD8), the log2 fold change is -0.014 (inactive).

RPL37A (UniProt P61513): the log2 fold change is -0.035 (inactive).

For RPN2 (UniProt P04844), the log2 fold change is 0.006 (inactive).

With RRAGA (UniProt Q7L523), the log2 fold change was 0.005 (inactive).

With RIC1 (UniProt Q4ADV7), the log2 fold change was 0.057 (inactive).

On to RNASEL (UniProt Q05823), for which the log2 fold change is 0.005 (inactive).

Consider RECQL5 (UniProt O94762), for which the log2 fold change is 0.036 (inactive).

Turning to QRSL1 (UniProt Q9H0R6), the log2 fold change is 0.022 (inactive).

Consider SBF1 isoform 4 (UniProt O95248), for which the log2 fold change was -0.026 (inactive).

Turning to RAP1B (UniProt P61224), the log2 fold change is -0.004 (inactive).

Take RPS26P11 (UniProt Q5JNZ5): the log2 fold change is 0.008 (inactive).

As for RPL8 (UniProt P62917), the log2 fold change is -0.085 (inactive).

Regarding RIPK1 (UniProt Q13546), the log2 fold change was -0.057 (inactive).

Take RDX (UniProt P35241): the log2 fold change was -0.025 (inactive).

For the target RAB21 (UniProt Q9UL25), the log2 fold change is 0.012 (inactive).

As for RBBP7 isoform 2 (UniProt Q16576), the log2 fold change was -0.026 (inactive).

Compound in the next assay: C1COCCN1CCN2C3=CC=CC=C3N=C2NC(=O)C4=CC(=CC=C4)[N+](=O)[O-] [IRAK-1-4 Inhibitor I]
The description is as above. Summed up: as §1
With SCML2 (UniProt Q9UQR0), the log2 fold change was -0.01 (inactive).

Turning to SESN2 (UniProt P58004), the log2 fold change was -0.048 (inactive).

As for RAF1 isoform 2 (UniProt P04049), the log2 fold change was -0.058 (inactive).

On to RFC3 (UniProt P40938), for which the log2 fold change was 0.028 (inactive).

In the case of RPS4X (UniProt P62701), the log2 fold change is 0.03 (inactive).

SEC24D isoform 2 (UniProt O94855): the log2 fold change is -0.002 (inactive).

As for SCCPDH (UniProt Q8NBX0), the log2 fold change was 0.016 (inactive).

As for SEH1L isoform 1 (UniProt Q96EE3), the log2 fold change is 0.031 (inactive).

On to RTN4IP1 (UniProt Q8WWV3), for which the log2 fold change was 0.011 (inactive).

As for RPAP1 (UniProt Q9BWH6), the log2 fold change was 0.005 (inactive).

Regarding RIOK1 (UniProt Q9BRS2), the log2 fold change was -0.02 (inactive).

For REXO4 (UniProt Q9GZR2), the log2 fold change is -0.027 (inactive).

Regarding RNF181 (UniProt Q9P0P0), the log2 fold change was -0.014 (inactive).

Take RBMX (UniProt P38159): the log2 fold change was -0.012 (inactive).

RIOK3 (UniProt O14730): the log2 fold change is 0.016 (inactive).

For the target RNASEH2B (UniProt Q5TBB1), the log2 fold change was -0.003 (inactive).

As for SCD (UniProt O00767), the log2 fold change was 0.07 (inactive).

Regarding RBM42 (UniProt Q9BTD8), the log2 fold change is 0.049 (inactive).

Regarding RPL37A (UniProt P61513), the log2 fold change is -0.023 (inactive).

Turning to RPN2 (UniProt P04844), the log2 fold change was 0.007 (inactive).

As for RRAGA (UniProt Q7L523), the log2 fold change is 0.026 (inactive).

Regarding RIC1 (UniProt Q4ADV7), the log2 fold change is 0.022 (inactive).

Take RNASEL (UniProt Q05823): the log2 fold change is 0.006 (inactive).

For RECQL5 (UniProt O94762), the log2 fold change was 0.006 (inactive).

In the case of QRSL1 (UniProt Q9H0R6), the log2 fold change was -0.01 (inactive).

Regarding SBF1 isoform 4 (UniProt O95248), the log2 fold change was -0.002 (inactive).

Regarding RAP1B (UniProt P61224), the log2 fold change is 0.014 (inactive).

In the case of RPS26P11 (UniProt Q5JNZ5), the log2 fold change is 0.001 (inactive).

RPL8 (UniProt P62917): the log2 fold change is -0.005 (inactive).

Regarding RIPK1 (UniProt Q13546), the log2 fold change was 0 (inactive).

With RDX (UniProt P35241), the log2 fold change is 0.006 (inactive).

Take RAB21 (UniProt Q9UL25): the log2 fold change is 0.045 (inactive).

Regarding RBBP7 isoform 2 (UniProt Q16576), the log2 fold change is -0.006 (inactive).

For the origin of these results see the supplement of paper PMC10849652.
